A selection: hits, their analogues and other compounds. The true share with any hit is near 4.6%.
USP10 block: blocks human USP10 ubiquitin-rhodamine cleavage | 1.1% of 47,000 active | purified USP10, Ub-rhodamine fluorescence, 60 min | inhibition, % at 20 µM | Q14694
UCHL1 inh: blocks human UCHL1 ubiquitin-rhodamine cleavage. 0.2% of 47,000 active. P09936. purified UCHL1, Ub-rhodamine cleavage fluorescence. inhibition, % at 20 µM
USP8 block: blocks human USP8 ubiquitin-rhodamine cleavage; P40818; purified USP8, Ub-rhodamine cleavage fluorescence, 30 min; inhibition, % at 20 µM; 4.2% of 47,000 active; AID 1645853
USP7 inh: blocks human USP7 ubiquitin-rhodamine cleavage; Q93009; AID 1645854; 0.3% of 47,000 active; inhibition, % at 20 µM; purified USP7, Ub-rhodamine cleavage fluorescence
Hits are given with their value; n = inactive. No stated cut-off is given here; in the data, active means inhibition above about 30%; inactive means the rest.

SMILES	USP10 block	UCHL1 inh	USP8 block	USP7 inh
CNC(=O)c1cc2nc(N(C)C)n(-c3ccc(OC)cc3)c2s1	n	n	78	n
COc1cc2c(c(OC)c1OC)-c1ccc(N3CCN(Cc4ccc5c(c4)OCO5)CC3)c(=O)cc1[C@@H](NC(C)=O)CC2	n	n	45	n
Cc1ccc2[nH]cc(S(=O)(=O)c3ccc(C)c(F)c3)c(=O)c2c1	n	n	n	n
COc1cc2c(cc1OC)CN(C(=O)CCS(=O)(=O)c1ccc(Cl)cc1)CC2	n	n	76	n
Cn1nc(-c2ccccc2F)c2cc(C(=O)NCCc3ccc(S(N)(=O)=O)cc3)sc21	n	n	33	n
O=c1[nH]c(=O)n(Cc2ccco2)c2c1CN(CCc1ccccc1)CN2	n	n	n	n
Fc1ccccc1CN1CCN(Cc2cccnc2)CC1	n	n	n	n
COc1cc2[nH]c3c(N4CCC(C(N)=O)(N5CCCCC5)CC4)ncnc3c2cc1OC	n	n	n	n
O=C(Oc1ccc(-n2cnnn2)cc1)c1ccccc1Br	n	n	45	n
COC(=O)[C@@H]1Cc2nc[nH]c2CN1C(=O)c1ccc(-c2ccccc2)cc1	n	n	n	n
NS(=O)(=O)c1cccc(NC(=O)COc2ccc3c(c2)CCC3)c1	n	n	n	n
COc1ccc(Cn2nnc(C(=O)NC3CCCCC3)c2-n2cccc2)cc1	n	n	49	n
CC(C)Cc1csc2c1c(=O)n(C)c(=O)n2CC(=O)N1CCOCC1	n	n	n	n
Cc1noc(-c2nn(C)c3c2CN(C(=O)c2ccccc2C)CC3)n1	n	n	n	n
COc1ccc(-n2c(=O)c3ccc(C(=O)NCCc4ccccc4)cc3n(CC(=O)NCCC3=CCCCC3)c2=O)cc1	55	n	n	n
COc1ccc(S(=O)(=O)N2CCCN(c3nc4cccnc4s3)CC2)cc1	n	n	n	n
COC(=O)c1ccc2c(=O)n(CCCCCC(=O)NCCc3ccccc3Cl)c(=O)[nH]c2c1	53	n	43	n
Cc1cc(OCC(=O)Nc2ccccc2)nc(N2CCCCCC2)n1	n	n	n	n
O=C1CS(=O)C(c2ccc(Cl)cc2Cl)N1c1ccccn1 (configuration not stated)	n	n	n	n
O=C(Nc1ccc(F)cc1)Nc1ccc2ccccc2n1	n	n	51	n
COc1ccc(-c2nonc2NC(=O)Cc2ccccc2)cc1	n	n	n	n
O=C(Nc1ccc(-c2cn3ccsc3n2)cc1)c1ccccc1Br	n	n	n	n
Cc1cc2nc(N3CCC(C(N)=O)CC3)c3ccccc3n2n1	n	n	n	n
COc1ccc(C(=O)CSc2nnc(-c3cc4cccc(OC)c4o3)n2C)cc1OC	n	n	n	n
FC(F)(F)c1ccc(CNC2CCN(CCc3cccs3)CC2)cn1	n	n	n	n
SMILES	USP10 block	UCHL1 inh	USP8 block	USP7 inh
O=c1[nH]c2nc(NCC3COCCO3)ncc2c(=O)n1C1CCCC1 (configuration not stated)	n	n	n	n
Cc1cccc(Nc2cc(C3CCCN(C(=O)c4ccncn4)C3)ccn2)n1 (configuration not stated)	n	n	n	n
Cc1ccc(NC(=O)c2cc(-c3ccccc3)c(N3CCOCC3)s2)cc1	n	n	n	n
CC1(C(=O)NCc2ccc(F)cc2)Cn2nc(-c3ccco3)cc2C(=O)N1c1ccc2c(c1)OCCO2 (configuration not stated)	n	n	61	n
O=C(Nc1cnc(N2CCCCC2)nc1)c1ccccc1Cl	n	n	n	n
Cc1cccc(N2C(=O)/C(=C\c3ccc(N4CCOCC4)s3)c3ccccc3C2=O)c1	n	n	41	n
CC(=O)N1C[C@H]2C3(CCN(S(=O)(=O)C4CC4)CC3)CC[C@@]2(C(=O)N2CCCC2)C1	n	n	n	n
Cc1ccc(-c2nc(NC(=O)COc3ccc(Cl)cc3)no2)cc1	65	n	93	64
CC(Oc1ccccc1)c1nc2ccccc2n1CC(=O)N1CCc2ccccc21 (configuration not stated)	n	n	n	n
COc1cc2c(c(OCC(=O)Nc3ccc4c(c3)OCCO4)c1)C(=O)O[C@@H](C)CCCC(=O)CCCCC2	32	n	68	n
O=C(Nc1nc2c(s1)CN(C(=O)/C=C/c1ccco1)CC2)C1CCCO1 (configuration not stated)	n	n	41	n
Cc1ccc(C(=O)O)cc1NC(=O)C(Sc1cccc(NC(=O)c2cccc(Cl)c2)c1)c1ccccc1 (configuration not stated)	34	n	40	n
CCC/C=C\C#CC/C=C\CCCCCCCC(=O)O	n	69	n	59
CCCCCC1OC(=O)c2c(C)cccc2Oc2ccc(O)c(C=O)c2/C=C/C1O (configuration not stated)	30.6	40.6	n	n
CNc1cncc(C2CCN(C(=O)c3ccn(C)n3)CC2)n1	n	n	n	n
O=C(CCCC(=O)c1ccccc1)Nc1ccc(F)cc1Cl	n	n	35	n
O=C(Nc1ccccc1C(=O)O)c1ccc(CSCc2ccccc2)cc1	51.1	n	n	n
O=C(Oc1ccc2c(c1)OCO2)C(c1ccccc1)c1ccccc1	n	n	31	n
CC(=O)NCCc1ccc(O)cc1	n	n	n	n
COc1cccc(N2CCN(c3ccc4nnc(CCC(=O)NCCN5CCCC5)n4n3)CC2)c1	n	n	n	n
Cc1ccccc1NC(=O)Cn1cccc(-c2nc(-c3ccccc3)no2)c1=O	n	n	n	n
Cc1ccc(NC(=O)c2c(O)c3cnn(C)c3[nH]c2=O)cc1C	n	n	84.8	n
Cn1cc2cccc(NC(=O)c3ccc(F)cc3)c2n1	n	n	91	n
CCOc1ccc2oc(C(=O)OCC(=O)Nc3ccc(S(=O)(=O)N4CCCC4)cc3)c(C)c2c1	n	n	n	n
COc1ccc(S(=O)(=O)N2CCc3nc(N)c(C(=O)N4CCOCC4)cc3C2)cc1C	n	n	n	n
SMILES	USP10 block	UCHL1 inh	USP8 block	USP7 inh
O=S(=O)(Nc1ccc2[nH]ncc2c1)c1ccc2c(c1)CCC2	n	n	n	n
CNC(=O)C1Cn2ccnc2C2(CCN(C(=O)C3CCC3)CC2)O1 (configuration not stated)	n	n	n	n
O=C(Nc1ccc(Cl)cc1)C1CCCN(S(=O)(=O)c2cccnc2)C1 (configuration not stated)	n	n	n	n
O=c1c(-c2nc(-c3ccncc3)no2)cccn1Cc1c(F)cccc1Cl	n	n	51.4	n
O=C(Nc1ccccc1)c1ccc2c(c1)CC(c1ccccc1)OC2=O (configuration not stated)	n	n	32	n
CCc1nnc(-c2ccc3ccn(CC(=O)N4CCN(c5ccccn5)CC4)c3c2)o1	33	n	92	n

Screening data from PubChem BioAssay.
